# Reference: paper PMC7862700, “An all-to-all approach to the identification of sequence-specific readers for epigenetic DNA modifications on cytosine”
# Key:
# Assay in all cases: DAPPL (digital affinity profiling via proximity ligation, sequencing); 10 mM Tris-HCl pH 7.5, 50 mM NaCl, 1 mM DTT, 4% glycerol, room temperature, 30 min; GST-TFs on glutathione beads, 16-mer random dsDNA library, 0.1% formaldehyde crosslink after washing; high values mean tight binding
# Details in all cases: protein: recombinant; tags: N-terminal GST; dsDNA, one strand shown
# [1] = molecular target: T1, ELK4 (Homo sapiens, UniProt P28324-2 1-405)
# T1 sequence: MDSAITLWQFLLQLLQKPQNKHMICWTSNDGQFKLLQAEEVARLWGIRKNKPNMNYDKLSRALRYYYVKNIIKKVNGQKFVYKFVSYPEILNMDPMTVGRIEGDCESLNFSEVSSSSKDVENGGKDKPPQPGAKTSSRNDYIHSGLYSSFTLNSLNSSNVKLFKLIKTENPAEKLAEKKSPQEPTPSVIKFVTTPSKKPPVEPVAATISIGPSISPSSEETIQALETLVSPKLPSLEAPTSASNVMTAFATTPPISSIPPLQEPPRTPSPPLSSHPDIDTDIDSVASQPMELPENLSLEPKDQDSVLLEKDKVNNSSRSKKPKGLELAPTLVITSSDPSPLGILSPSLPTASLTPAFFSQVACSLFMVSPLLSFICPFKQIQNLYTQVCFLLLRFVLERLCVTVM
# Method in brief: (§1)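 Yeast served to express human transcription factors as GST fusions, which were then captured on glutathione beads and labelled with DNA barcodes. Pooled with a tag-only sample, they were incubated with 200 nmole of a 16-mer random double-stranded DNA library for 30 min at room temperature in Tris/NaCl/DTT/glycerol buffer, washed, crosslinked with 0.1% formaldehyde, ligated by proximity, amplified by PCR and sequenced. Dividing each hexamer's read frequency for a factor by its frequency for the tag-only sample gives the binding signal.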
# [2] = molecular target: T2, ETV2 (Homo sapiens, UniProt O00321 1-342)
# T2 sequence: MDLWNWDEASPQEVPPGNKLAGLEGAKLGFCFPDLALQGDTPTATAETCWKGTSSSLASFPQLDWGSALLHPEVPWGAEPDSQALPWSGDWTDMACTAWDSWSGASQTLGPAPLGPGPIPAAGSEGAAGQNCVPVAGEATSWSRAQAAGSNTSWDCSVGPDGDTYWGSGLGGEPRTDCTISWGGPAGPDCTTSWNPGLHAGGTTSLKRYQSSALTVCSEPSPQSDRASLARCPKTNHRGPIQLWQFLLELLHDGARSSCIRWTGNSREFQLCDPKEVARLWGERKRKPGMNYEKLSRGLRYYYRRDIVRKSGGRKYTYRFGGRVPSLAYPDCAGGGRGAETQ
# Method in brief: as §1
# [3] = molecular target: T3, ELF3 (Homo sapiens, UniProt P78545 1-371)
# T3 sequence: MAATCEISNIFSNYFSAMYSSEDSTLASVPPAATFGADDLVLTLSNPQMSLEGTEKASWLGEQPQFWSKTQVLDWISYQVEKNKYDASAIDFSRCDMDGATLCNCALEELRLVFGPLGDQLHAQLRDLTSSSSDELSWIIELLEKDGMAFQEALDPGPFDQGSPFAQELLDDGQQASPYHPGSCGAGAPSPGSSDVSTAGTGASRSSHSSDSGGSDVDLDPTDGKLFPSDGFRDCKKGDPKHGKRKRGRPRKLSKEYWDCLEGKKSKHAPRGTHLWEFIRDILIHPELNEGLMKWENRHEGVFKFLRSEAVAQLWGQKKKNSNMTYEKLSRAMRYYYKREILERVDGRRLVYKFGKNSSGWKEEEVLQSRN
# Method in brief: as §1
# [4] = molecular target: ETV1 (Homo sapiens, UniProt P50549 1-477)
# ETV1, sequence (P50549 whole entry): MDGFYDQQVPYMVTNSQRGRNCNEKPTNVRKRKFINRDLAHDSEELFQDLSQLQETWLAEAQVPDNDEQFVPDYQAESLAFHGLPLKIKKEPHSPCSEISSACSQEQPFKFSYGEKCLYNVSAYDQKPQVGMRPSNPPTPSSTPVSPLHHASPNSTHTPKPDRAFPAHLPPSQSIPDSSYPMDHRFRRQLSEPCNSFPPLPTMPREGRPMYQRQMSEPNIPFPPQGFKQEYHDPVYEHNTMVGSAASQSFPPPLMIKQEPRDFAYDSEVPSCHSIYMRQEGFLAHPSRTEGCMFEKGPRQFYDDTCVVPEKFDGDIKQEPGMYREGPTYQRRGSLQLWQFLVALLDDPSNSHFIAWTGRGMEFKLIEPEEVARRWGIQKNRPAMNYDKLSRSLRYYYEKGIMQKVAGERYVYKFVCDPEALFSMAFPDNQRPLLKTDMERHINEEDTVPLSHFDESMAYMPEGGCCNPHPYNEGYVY
# Method in brief: as §1
# [5] = molecular target: T4, ERF (Homo sapiens, UniProt P50548 1-548)
# T4 sequence: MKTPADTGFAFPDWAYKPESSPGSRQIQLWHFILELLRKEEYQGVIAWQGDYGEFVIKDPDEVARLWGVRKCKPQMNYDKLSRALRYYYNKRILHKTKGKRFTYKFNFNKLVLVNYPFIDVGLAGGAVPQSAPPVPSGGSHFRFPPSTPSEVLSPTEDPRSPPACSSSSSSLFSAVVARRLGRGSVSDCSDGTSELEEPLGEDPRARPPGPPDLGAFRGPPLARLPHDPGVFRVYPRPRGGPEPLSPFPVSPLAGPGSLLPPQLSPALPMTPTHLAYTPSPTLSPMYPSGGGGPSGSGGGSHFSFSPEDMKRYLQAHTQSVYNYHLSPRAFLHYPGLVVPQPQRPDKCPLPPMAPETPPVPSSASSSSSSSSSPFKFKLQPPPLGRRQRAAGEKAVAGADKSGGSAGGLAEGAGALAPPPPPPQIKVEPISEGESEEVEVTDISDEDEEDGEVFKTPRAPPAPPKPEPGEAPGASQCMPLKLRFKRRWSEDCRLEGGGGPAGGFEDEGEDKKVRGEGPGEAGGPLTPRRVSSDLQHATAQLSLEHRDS
# Method in brief: as §1
# [6] = molecular target: T5, ETV3L (Homo sapiens, UniProt Q6ZN32 1-361)
# T5 sequence: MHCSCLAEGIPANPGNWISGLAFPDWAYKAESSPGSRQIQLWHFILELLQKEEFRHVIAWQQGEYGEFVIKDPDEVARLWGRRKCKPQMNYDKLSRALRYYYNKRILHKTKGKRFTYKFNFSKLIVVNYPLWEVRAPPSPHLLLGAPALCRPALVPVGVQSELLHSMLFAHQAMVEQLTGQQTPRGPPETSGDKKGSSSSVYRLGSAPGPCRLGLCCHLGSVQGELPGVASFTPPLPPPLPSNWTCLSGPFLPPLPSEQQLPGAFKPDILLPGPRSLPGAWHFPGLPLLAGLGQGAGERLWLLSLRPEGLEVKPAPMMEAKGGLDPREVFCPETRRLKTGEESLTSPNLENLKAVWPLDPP
# Method in brief: as §1
# [7] = molecular target: T6, ETS2 (Homo sapiens, UniProt P15036 1-469)
# T6 sequence: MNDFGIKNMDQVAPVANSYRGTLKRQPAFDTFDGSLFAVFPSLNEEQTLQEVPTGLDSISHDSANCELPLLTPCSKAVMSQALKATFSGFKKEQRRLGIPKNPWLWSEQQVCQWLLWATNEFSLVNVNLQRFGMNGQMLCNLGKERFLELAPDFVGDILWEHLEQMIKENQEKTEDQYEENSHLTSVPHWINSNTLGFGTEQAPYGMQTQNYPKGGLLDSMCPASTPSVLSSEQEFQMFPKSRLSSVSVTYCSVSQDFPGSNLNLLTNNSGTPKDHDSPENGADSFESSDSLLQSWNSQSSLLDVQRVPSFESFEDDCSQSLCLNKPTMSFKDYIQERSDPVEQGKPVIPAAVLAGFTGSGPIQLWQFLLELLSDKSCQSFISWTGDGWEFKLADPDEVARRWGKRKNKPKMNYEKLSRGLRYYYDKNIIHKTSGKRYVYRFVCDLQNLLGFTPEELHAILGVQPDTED
# Method in brief: as §1
# [8] = molecular target: T7, ETV7 (Homo sapiens, UniProt Q9Y603 1-341)
# T7 sequence: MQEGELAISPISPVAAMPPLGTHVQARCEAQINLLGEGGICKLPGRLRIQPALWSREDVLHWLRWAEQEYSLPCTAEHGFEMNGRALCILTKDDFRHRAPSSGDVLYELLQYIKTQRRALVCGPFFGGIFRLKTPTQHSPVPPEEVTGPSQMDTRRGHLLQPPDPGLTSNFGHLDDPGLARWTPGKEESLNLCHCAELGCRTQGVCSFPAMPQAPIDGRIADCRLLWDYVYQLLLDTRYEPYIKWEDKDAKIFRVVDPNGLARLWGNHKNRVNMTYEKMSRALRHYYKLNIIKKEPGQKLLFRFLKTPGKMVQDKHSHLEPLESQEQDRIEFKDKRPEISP
# Method in brief: as §1
# [9] = molecular target: T8, ETV3 (Homo sapiens, UniProt P41162-2 1-143)
# T8 sequence: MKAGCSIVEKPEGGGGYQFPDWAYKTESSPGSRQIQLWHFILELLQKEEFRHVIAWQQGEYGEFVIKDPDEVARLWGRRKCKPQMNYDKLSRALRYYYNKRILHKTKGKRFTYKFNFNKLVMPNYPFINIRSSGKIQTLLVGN
# Method in brief: as §1
# [10] = molecular target: ETV6 (Homo sapiens, UniProt P41212 1-452)
# ETV6, sequence (P41212 whole entry): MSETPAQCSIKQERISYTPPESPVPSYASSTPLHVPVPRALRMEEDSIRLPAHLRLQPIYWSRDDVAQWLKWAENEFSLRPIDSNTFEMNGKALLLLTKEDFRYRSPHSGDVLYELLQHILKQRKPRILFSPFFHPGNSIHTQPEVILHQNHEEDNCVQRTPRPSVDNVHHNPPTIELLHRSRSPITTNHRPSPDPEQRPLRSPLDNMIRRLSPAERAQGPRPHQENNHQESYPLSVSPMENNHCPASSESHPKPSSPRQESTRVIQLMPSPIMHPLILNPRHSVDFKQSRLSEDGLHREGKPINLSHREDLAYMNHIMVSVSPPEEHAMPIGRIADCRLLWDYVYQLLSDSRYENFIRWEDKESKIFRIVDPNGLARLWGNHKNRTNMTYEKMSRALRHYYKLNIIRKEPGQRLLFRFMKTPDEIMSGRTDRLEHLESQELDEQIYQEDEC
# Method in brief: as §1
sequence,measurement,setting,value
CGTTTA,binding signal,[1],"1.15 fold enrichment (6-mer frequency, TF over GST control)"
same,binding signal,[2],"1.03 fold enrichment (6-mer frequency, TF over GST control)"
same,binding signal,[3],"1.09 fold enrichment (6-mer frequency, TF over GST control)"
same,binding signal,[4],"1.12 fold enrichment (6-mer frequency, TF over GST control)"
same,binding signal,[5],"1.05 fold enrichment (6-mer frequency, TF over GST control)"
same,binding signal,[6],"1.1 fold enrichment (6-mer frequency, TF over GST control)"
same,binding signal,[7],"1.16 fold enrichment (6-mer frequency, TF over GST control)"
same,binding signal,[8],"1.12 fold enrichment (6-mer frequency, TF over GST control)"
same,binding signal,[9],"1.05 fold enrichment (6-mer frequency, TF over GST control)"
same,binding signal,[10],"1.14 fold enrichment (6-mer frequency, TF over GST control)"
